From PubChem BioAssay AID463173 (ICCB-Longwood Screening Facility, Harvard Medical School, 2010) come the findings set out here.

The whole screen tested about 52,000 compounds, of which about 4,300 (8.3%) were called active. No stated cut-off is given here; in the data, active means survival mostly below about 52% (no sharp cut-off); inactive means mostly above about 56%. The full list was thinned out, with actives kept by preference.

In the assay the test system is DeltatarO mutant. Nature of the assay: growth inhibition of S. aureus wild type versus tarO mutant, primary screen, teichoic acid synthesis inhibitors, RN4220, OD600 (AID 463173). The settings on record: OD600, 18 h, active compounds read low, screened at 18.75 µg/mL (by protocol).
Take `COc1ccc(NC(=O)CSC2=Nc3ccccc3C3=NC(CCC(=O)NCc4cccs4)C(=O)N23)cc1` (stereo not drawn): the survival was 93% (inactive).

Consider `O=C(CSCn1nnc2c(=O)[nH]c(Cc3ccc(F)cc3)nc21)Nc1ccccc1`, for which the survival is 52% (inactive).

Turning to `COc1cccc(C(=O)Nc2ccccc2-c2nc3ccccc3s2)c1`, the survival is 33% (active).

Regarding `Cc1ccccc1OCCSc1nnc(-c2cccs2)o1`, the survival is 106% (inactive).

As for `CCN(CC)C(=O)c1ccccc1NC(=O)c1ccccc1`, the survival was 92% (inactive).

As to `Cc1ccccc1NC(=O)c1ccc2nc(Cc3ccccc3)oc2c1`, the survival was 102% (inactive).

As for `CCOc1ccc(-c2cn3c(n2)sc2cc(C(=O)NCCc4ccc(OC)cc4OC)ccc23)cc1`, the survival was 40% (active).

On to `O=C(NCCc1ccc(Cl)cc1)c1ccc(CS(=O)(=O)Cc2ccccc2F)o1`, for which the survival is -1% (active).

Consider `CCCCNC(=O)c1cnc2sc(N3CCCCCC3)nn2c1=O`, for which the survival is 79% (inactive).

In the case of `Cc1ccc(NC(=O)Nc2cn(C)c(=O)c3ccccc23)c(Cl)c1`, the survival was 89% (inactive).

Regarding `COc1cccc(NC(=O)Nc2ccc3c(c2)N(C)C(=O)c2ccccc2S3)c1`, the survival is 51% (inactive).

In the case of `CCN(CC)CCNC(=O)c1[nH]c2ccccc2c1Sc1ccc(Cl)cc1`, the survival was 45% (inactive).

Take `O=C(Nc1nc2c(F)cc(F)cc2s1)c1ccc2c(c1)OCCO2`: the survival was 85% (inactive).

Consider `CCCSc1nnc2c(n1)OC(c1cccs1)Nc1ccc(Br)cc1-2` (stereo not drawn), for which the survival is 30% (active).

For `Cc1ccc(-n2ncc(C(=O)NCc3ccco3)c2C2CCN(C(=O)OC(C)(C)C)CC2)c(C)c1`, the survival is 25% (active).

For `Cc1ccccc1NC(=O)c1c(C)oc2ccc(O)c(CN3CCCC(C)C3)c12` (stereo not drawn), the survival is 108% (inactive).

For the molecule `Cc1ccc(CNc2ccc(-c3nc(-c4cccnc4)no3)cc2[N+](=O)[O-])cc1`, the survival was 75% (inactive).

In the case of `COc1ccc(Nc2nc3ccccc3c3nnc(C)n23)cc1Cl`, the survival was 48% (inactive).

As for `CC(C)Nc1nc(Cl)nc(NNC(=O)C(C)Oc2ccccc2)n1` (stereo not drawn), the survival was 93% (inactive).

For the molecule `Cc1onc(-c2ccccc2Cl)c1C(=O)Oc1ccccc1F`, the survival is 76% (inactive).

For `CC(=O)c1cccc(NC(=O)c2cc(-c3ccc4c(c3)OCCO4)on2)c1`, the survival is 45% (active).

As to `Cc1ccc(C(=O)NCC(c2cccs2)S(=O)(=O)c2cccs2)cc1C` (stereo not drawn), the survival is 78% (inactive).

`Cc1cc(C)cc(NC(=O)C2CCC(CNS(=O)(=O)c3ccc4c(c3)C(C)(C)C(=O)N4C)CC2)c1` (stereo not drawn): the survival was 102% (inactive).

`Cc1ccccc1Cn1cnc2nc3c(cc2c1=O)CC(C)CC3` (stereo not drawn): the survival was 8% (active).

Regarding `Cc1nc2c(C(=O)NCCc3ccc(Cl)cc3)cnn2c(C)c1Cc1c(F)cccc1Cl`, the survival was 75% (inactive).

As for `Cc1ccc(S(=O)(=O)c2[nH]c(-c3ccccc3)nc2SCC(=O)O)cc1`, the survival is 78% (inactive).

On to `CC1(C)OC(c2ccccc2)CC1=O` (stereo not drawn), for which the survival is 110% (inactive).

For `Cc1ccc2c(c1)C(c1ccccc1)N(C(=O)COc1ccc(Cl)cc1Cl)CC(=O)N2` (stereo not drawn), the survival was 49% (active).

In the case of `O=C(NC1CC(=O)N(c2cccc(F)c2)C1)c1ccc(S(=O)(=O)N2CCCCC2)cc1` (stereo not drawn), the survival was 91% (inactive).

Turning to `Cc1ccc(N2CCN(S(=O)(=O)c3ccc4[nH]c5c(c4c3)CCCCC5)CC2)c(C)c1`, the survival is 102% (inactive).

For the molecule `CCC(C)NC(=O)c1ccccc1NC(=O)CN1C(=O)c2cccc3cccc1c23` (stereo not drawn), the survival was 50% (inactive).

As to `COc1ccc(CCNC(=O)CCCn2c(=O)c3ccccc3n(Cc3ccccc3C)c2=O)cc1OC`, the survival was 85% (inactive).

As for `COc1ccccc1N(CC(=O)NCCSCc1ccccc1)S(C)(=O)=O`, the survival is 70% (inactive).

`COc1ccc2cc(CNc3ccccc3)c(=O)n(CC(=O)Nc3ccc(C(C)=O)cc3)c2c1`: the survival was 68% (inactive).

In the case of `CCCCn1cnc2cc(NCc3ccccc3Cl)ccc21`, the survival was -16% (active).

For `O=C(Nc1ccc2c(c1)OCCO2)C1CCCN(S(=O)(=O)Cc2ccccc2)C1` (stereo not drawn), the survival is 102% (inactive).

Regarding `CCOc1ccc(OCC)c(NC(=O)c2cnn(-c3ccc(F)cc3)c2-n2cccc2)c1`, the survival was 80% (inactive).

As to `COc1ccc(NC(=O)Cn2c(=O)n(Cc3nc(-c4ccccc4)no3)c(=O)c3cc4c(cc32)OCO4)c(OC)c1`, the survival is 94% (inactive).

For the molecule `COc1ccc(N2CCN(c3ncnc4c3cnn4C)CC2)cc1`, the survival was 75% (inactive).

For the molecule `Cc1ccc(S(=O)(=O)Cc2ccc(C(=O)N3CCN(c4cccc(Cl)c4)CC3)o2)cc1`, the survival is 75% (inactive).

Take `N#Cc1c2c(c(-c3ccccc3)[nH]c1=S)CCCC2`: the survival was 91% (inactive).

As for `CC(=O)c1cc(C(=O)Nc2cc(C)cc(C)c2)c2ccccn12`, the survival was 43% (inactive).

With `CCOc1cc2sc(N3CCC(C(=O)Nc4ccc(C(C)C)cc4)CC3)nc2cc1Br`, the survival was 75% (inactive).

Consider `O=C(Nc1ccc(C(F)(F)F)cc1)C(Cc1ccccc1)n1cccc1` (stereo not drawn), for which the survival was -4% (active).

`Cc1cc(C)cc(OCC(=O)Nc2nc(-c3ccc(F)cc3)ns2)c1`: the survival was 89% (inactive).

Take `N=C(N)N1CCN(CC(O)COc2ccccc2)CC1` (stereo not drawn): the survival is 84% (inactive).

For `O=C(NC1C2CCCC1CN(C1CC1)C2)c1ccc(Cl)cc1` (stereo not drawn), the survival is 84% (inactive).

On to `COc1ccc(OC)c(CCNC(=O)C(C)n2c(C)c3cnn(-c4ccccc4)c(=O)c3c2C)c1` (stereo not drawn), for which the survival is 82% (inactive).

Consider `COC(=O)c1c(NC(=O)COc2cccc(C(F)(F)F)c2)sc2c1CCCC2`, for which the survival was 49% (inactive).

For the molecule `O=S(=O)(Nc1cccc(-c2ccc(N3CCOCC3)nn2)c1)c1ccccc1C(F)(F)F`, the survival is 89% (inactive).

With `Cc1ccc(-n2c(=O)c3c4c(sc3n(CC(=O)C(C)(C)C)c2=O)CCCCC4)cc1C`, the survival was 89% (inactive).

`Cc1cccc(CN2C(=O)c3ccccc3S(=O)(=O)c3ccc(C(=O)NC4CCCCC4)cc32)c1`: the survival is 79% (inactive).

As for `CCc1ccccc1N(C)C(=O)Cn1cnc2sc(C)c(S(=O)(=O)N3CCC(C)CC3)c2c1=O`, the survival is 71% (inactive).

As to `O=C(CCNS(=O)(=O)c1cccc2nsnc12)Nc1ccc(F)cc1`, the survival was 56% (inactive).

Consider `CCOc1ccc(NC(=O)CC2C(=O)N(c3ccccc3)C(=O)N2CCc2ccc(OC)cc2)cc1` (stereo not drawn), for which the survival was 59% (inactive).

For `CCC(c1nnnn1CCOC)N1CCN(c2cccc(C(F)(F)F)c2)CC1` (stereo not drawn), the survival is 107% (inactive).

Regarding `CC(C)OCCCNC(=O)CCCn1c(SCC(N)=O)nc2c(sc3ccccc32)c1=O`, the survival was 88% (inactive).

`COc1ccc(OC)c(CNCc2c(C(=O)O)n(Cc3ccccc3)c3cc(OC)ccc23)c1`: the survival is 77% (inactive).
